Test results from PubChem BioAssay (NCI).
This is part of a sample that, as a whole, favours compounds with a hit. Of some 83,000 tested, about 20% had one in any assay.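 How to read the values: 0–100, growth inhibition (40 = 60% inhibited); 0, no net growth; -100 to 0, cell death (-40 = 40% of starting cells died; -100 = all dead).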 A number with no mark means an inactive call. The source made the active and inactive calls. The calls were made as follows: active = growth percent below 10; inactive = the rest.

Experiments:
Assay in all cases: NCI-60 one-dose screen, 48 h (100 = growth as untreated, 0 = no growth, -100 = all killed)
Conditions in all cases: 10 µM
DU-145 prostate = test system: DU-145 prostate
K-562 leukemia = test system: K-562 leukemia
MALME-3M melanoma = test system: MALME-3M melanoma
MDA-MB-231 breast = test system: MDA-MB-231 breast
SF-268 CNS = test system: SF-268 CNS
SF-295 CNS = test system: SF-295 CNS
SF-539 CNS = test system: SF-539 CNS
UACC-257 melanoma = test system: UACC-257 melanoma
M14 melanoma = test system: M14 melanoma

SMILES | growth (DU-145 prostate) | growth (K-562 leukemia) | growth (MALME-3M melanoma) | growth (MDA-MB-231 breast) | growth (SF-268 CNS) | growth (SF-295 CNS) | growth (SF-539 CNS) | growth (UACC-257 melanoma) | growth (M14 melanoma)
Nc1nc(-c2ccccc2)cs1 | 66.7% | 28.2% | 74.4% | 61.8% | 48.3% | 37.7% | 53.4% | 81.9% | 72.2%
CCCSc1nc(NC2CC2)c(C#N)c(-c2ccc(OC)cc2)n1 | 98.1% | 92.4% | 134% | 85% | 80.9% | 78.7% | 85.6% | 107% | 129%
NS(=O)(=O)c1ccc(NC(=O)CSc2ccc(-c3ccccc3)nn2)c(Br)c1 | 75.9% | 96% | 72.8% | 47.7% | 20.8% | 69.9% | 48.5% | 100% | 99.1%
O=C(Nc1ccc(Cl)c([N+](=O)[O-])c1)Nc1ccc(Cl)c([N+](=O)[O-])c1 | 18.4% | 19.8% | -11.2% (active) | 17.5% | 18% | 0.239% (active) | 11.4% | 36.9% | 18.6%
Cc1cc(=O)oc2cc(OCCCCOc3ccc(/C=C/C(=O)Nc4cccc(Cl)c4)cc3)ccc12 | 46.5% | 63.8% | 29.8% | 88.3% | 61.4% | 78.6% | 72.6% | 81.5% | 71.9%
COc1cnc2c(c1)C(=O)c1c-2n(CCCNCCO)c(=O)c2cc(OC)c(OC)cc12 | 15.6% | 26.8% | 49% | 19.2% | 44% | 6.94% (active) | -52.7% (active) | 68.3% | 23.1%
O=C(CNc1nc(-c2ccccc2)cs1)Nc1ccc([N+](=O)[O-])cc1 | 45.2% | 9.52% (active) | -66.6% (active) | -13.4% (active) | 38.4% | 26% | -28.2% (active) | 39.5% | 30.2%
O=C(CSc1nnc(-c2c[nH]c3ccccc23)n1-c1ccccc1)c1ccc(Cl)cc1 | 88.4% | 69% | 64% | 51.7% | 69.4% | 55% | 49.5% | 72.3% | 80.6%
COC1=C[C@@]23CCC(=O)N2CCc2cc4c(cc2[C@H]3[C@H]1OC(=O)C(C)(C)O)OCO4 | 108% | 107% | 102% | 94.9% | 104% | 95.8% | 93.6% | 104% | 102%
O=C(Nc1cccc([N+](=O)[O-])c1)Nc1cccc([N+](=O)[O-])c1 | 82% | 57.6% | 98.6% | 87.5% | 79.9% | 76.3% | 93% | 93.2% | 87.2%
CCCCSc1nc(Nc2ccc(/C(C)=N/NC(N)=S)cc2)c(C#N)c(-c2ccc(OC)cc2)n1 | 61.5% | 78.2% | -39.6% (active) | -11.4% (active) | 56.6% | 69.7% | -55.4% (active) | 74.9% | 39.3%
CCCn1c(=O)c2[nH]c(-c3ccc(OCc4nc5ccc(F)cc5[nH]4)cc3)nc2n(CCC)c1=O | 34.2% | 34.9% | -52.2% (active) | -46.7% (active) | 46.5% | 10.6% | -68.9% (active) | 31.9% | 44.7%
Cc1ccc(C(=O)CSc2nnc(-c3c[nH]c4ccccc34)n2-c2ccccc2)cc1 | 78.9% | 27.2% | 35.1% | -2.39% (active) | 29.7% | 11.1% | 22.1% | 77.3% | 51.2%
O=C1Nc2ccc(Cl)cc2/C1=C/c1ccc(OCc2ccccn2)cc1 | 87.8% | 51% | 38.5% | 21.7% | 79.3% | 84.5% | 73.5% | 118% | 89.9%
CCNCCCn1c2c(c3cc(OC)c(OC)cc3c1=O)C(=O)c1cc3c(nc1-2)OCO3 | 12.1% | -18.2% (active) | -93.5% (active) | -91.6% (active) | 8.1% (active) | 4.2% (active) | -44.1% (active) | 45.4% | 0.853% (active)
COc1ccc(NC(=O)CSc2nnc(-c3ccc4nc(-c5ccc(Cl)cc5)[nH]c4c3)o2)cc1 | 55.4% | 14.7% | -81.7% (active) | 20.5% | 48% | 26.1% | 50.5% | 71.5% | 14.8%
Clc1ccc2c(N/N=C/c3c[nH]c4ccc(Br)cc34)ccnc2c1 | -79.3% (active) | -25.5% (active) | -83% (active) | -90.4% (active) | -35.7% (active) | -99.4% (active) | -87.6% (active) | -83.8% (active) | -46.3% (active)
CCCn1c(=O)c2[nH]c(-c3ccc(OCc4nc5ccc(C(F)(F)F)cc5[nH]4)cc3)nc2n(CCC)c1=O | 58.3% | 34.9% | 14.2% | 11.1% | 57.2% | 38.8% | 1.94% (active) | 65.5% | 59.5%
CCOC(=O)C(Cc1ccccc1)N1C(=O)/C(=C/N2N=C(c3ccc(OC)cc3)CC2c2ccc3ccccc3c2)SC1=S (configuration not stated) | 30.7% | 11.9% | -27.2% (active) | 3.55% (active) | 30.2% | -78.2% (active) | -27.2% (active) | 1.02% (active) | 7.24% (active)
COc1ccc(/C=C/C(=O)c2ccc(N3CCN(C)CC3)cc2)c(C(F)(F)F)c1 | 41.3% | 2.66% (active) | 45.2% | 37.4% | 70.8% | 18.4% | 14.6% | 63.3% | 38.3%
COc1ccc(NC(=O)Cn2c(/C=C/c3ccc(N(C)C)cc3)nc3ccccc3c2=O)cc1 | 6.75% (active) | 58.8% | 7.28% (active) | 18.8% | 73% | 49.5% | -60.2% (active) | 67.7% | 81%
COc1ccc2cc([C@H](C)C(=O)NCc3ccccc3)ccc2c1 | 29.4% | 20.1% | 55.2% | 38.4% | 60.2% | 12.8% | 2.48% (active) | 64.7% | 38.2%
O=C(Cc1ccc2c(c1)CN(C1CCC(=O)NC1=O)C2=O)NCCc1ccccc1 (configuration not stated) | 66.8% | 20.2% | -59.7% (active) | -32.2% (active) | 31.3% | 17% | 29.1% | 92.2% | 7.92% (active)
CN(C)CCNC(=O)OCCCCOc1cc(O)c2c(=O)cc(-c3ccccc3)oc2c1 | -27% (active) | 8.72% (active) | -96.8% (active) | -77.8% (active) | -44.9% (active) | -90.5% (active) | -100% (active) | -79.7% (active) | -75.1% (active)
C=CCn1c(SCC(=O)Nc2ccc(C(=O)/C=C/c3ccccc3)cc2)nnc1-c1c[nH]c2ccccc12 | 65.8% | 14.6% | 92.4% | 69.3% | 53.3% | 35% | -7.36% (active) | 80.3% | 35.3%
CC(=O)Nc1ccc(-c2cn(-c3cccc(C(=O)Nc4cc(CN5CCOCC5)cc(C(F)(F)F)c4)c3)nn2)cn1 | -40% (active) | 0.612% (active) | -97.1% (active) | -95.7% (active) | -27.5% (active) | -88.6% (active) | -100% (active) | -81.5% (active) | -90.3% (active)
CCOP(=O)(OCC)O[C@H]1CCC(=O)[C@@H]2[C@H]1[C@H]1C[C@@H]3[C@@]4(C)CCCC(C)(C(=O)OC)[C@@H]4CC[C@@]23C=C1C(C)C (some centres not stated) | 83.1% | 30.1% | 86.2% | 67% | 76.4% | 69.1% | 71.7% | 41.8% | 55.4%
O=C(CSc1nnc(-c2ccc3nc(-c4ccccc4)[nH]c3c2)o1)Nc1ccc(Br)cc1 | 78.2% | 18.4% | 5.76% (active) | 52.3% | 87.8% | 74.3% | 8.7% (active) | 98.8% | 52.3%
